# This is a sample that favours compounds with a hit; in the whole collection about 3.8% have one here.
# ATXN2 expr inh = Primary qHTS for Inhibitors of ATXN expression | HEK-293 ATXN2-luciferase reporter, luminescence, 24 h | Potency, µM (titrated, usually from 57 µM), without a hit: at the highest dose activity change, negative = inhibition, usual class: inhibitors | 360,000 compounds, 0.72% hits | AID 1745845, 2022; further: on the % scale 0 is the no-effect control and ±100 the full control effect; nearly all actives have a fitted effect of over 55% in size
#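 ATXN2-luciferase reporter cells (luciferase flanked by upstream and downstream ATXN2 gene portions) were treated 24 h at 37 °C with compounds at up to 57 uM. SteadyGlo luminescence gave expression; GF-AFC fluorescence gave viability.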
# HepG2 tox-1 = qHTS for Inhibitors of TGF-b: Cytotox Counterscreen; HepG2 CAGA-GFP viability, ATP luminescence, 18 h; Potency, µM (top dose mostly 46.1 µM), for the others: top-dose activity change, negative = cytotoxicity, actives largely listed as cytotoxic; 410,000 compounds, 0.76% hits; AID 588856, 2011
#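 HepG2 CAGA-GFP cells (1000/well, DMEM with 1% FBS) received compound, then TGF-beta at 500 pg/mL final, and were incubated 18 hours at 37 degrees C. Viability was read by CellTiter-Glo luminescence. Media-only wells were set as complete cell-killing and DMSO as no toxicity.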
# TGFb inhibitor = qHTS for Inhibitors of TGF-b | HepG2 CAGA-GFP TGF-b/SMAD3 reporter, GFP fluorescence, 18 h; TGF-beta stimulated, 500 pg/mL final | 410,000 compounds, 1.2% hits | Potency, µM (titrated, usually from 46.1 µM), without a hit: at the highest dose activity, negative = inhibition, most hits filed as inhibitors; further: on the % scale 0 is the no-effect control and ±100 the full control effect; nearly all actives have a fitted effect of over 65% in size
#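 Smad-responsive CAGA-GFP expression was quantified in HEPG2 cells exposed to compounds and 500 pg/mL final TGF-beta for 18 h at 37 degrees C; unstimulated wells defined full inhibition.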
# Nrf2 inh = Nrf2 qHTS screen for inhibitors | Potency, µM (highest dose often 46 µM), for inactives: at the highest dose activity change, negative = inhibition, actives largely listed as inhibitors | AID 504444, 2011 | A549 ARE-Fluc reporter, luciferase luminescence, 18-24 h | 360,000 compounds, 2.1% hits; further: on the % scale 0 is the no-effect control and ±100 the full control effect; nearly all actives have a fitted effect of over 60% in size
#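 Cells were seeded and rested 2 h, then exposed to compounds for 18-24 h. CellTiter-Fluor was read first as a viability measure. BugLite was added 15 min before the final luminescent read of ARE-luciferase activity in A549 cells.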
# A549 tox = Nrf2 qHTS screen for inhibitors: counterscreen for cytotoxicity | 390,000 compounds, 0.16% hits | A549 ARE-Fluc cells, CellTiter-Fluor viability, 18-24 h | Potency, µM (doses to about 46 µM), for the others: top-dose activity change, negative = cytotoxicity, usual class: inhibitors; further: on the % scale 0 is the no-effect control and ±100 the full control effect
#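 A549 ARE_Fluc cells in 5% FBS OPTI-MEM were exposed to compounds in concentration-response for 18-24 h at 37 deg C. Viability was read by CellTiter-Fluor fluorescence (Ex 405/Em 525) after 30 min, before the luciferase read.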
# S2 tox = Viability Counterscreen for Primary qHTS for Inhibitors of ATXN expression. Potency, µM (top dose mostly 56.7 µM), most hits filed as cytotoxic. AID 651635, 2014. 400,000 compounds, 0.49% hits. S2 cells (HEK-293 line with an ATXN2-luciferase reporter) viability, CellTiter-Fluor protease fluorescence, 24 h; further: nearly all actives have a fitted effect of over 40% in size
# TGFb confirm = qHTS for Inhibitors of TGF-b: Confirmation of Cherry Picks | shares compounds with TGFb inhibitor | HepG2 CAGA-GFP TGF-b reporter, GFP fluorescence, 18 h; cells stimulated with TGF-beta, 500 pg/mL | Potency, µM (doses to about 46.1 µM), without a hit: top-dose activity, negative = inhibition, usual class: inhibitors | 1,600 compounds, 63% hits | AID 720534, 2013; further: on the % scale 0 is the no-effect control and ±100 the full control effect; nearly all actives have a fitted effect of over 65% in size
# HepG2 tox-2 = qHTS for Inhibitors of TGF-b: Cytotox Counterscreen for Cherry Picks; shares compounds with TGFb inhibitor; HepG2 CAGA-GFP viability, ATP luminescence, 18 h; cells stimulated with TGF-beta, 500 pg/mL; Potency, µM (titrated, usually from 46.1 µM), inactives show at the highest dose activity, negative = cytotoxicity, actives largely listed as inhibitors; 1,600 compounds, 27% hits; AID 720535, 2013; further: on the % scale 0 is the no-effect control and ±100 the full control effect; nearly all actives have a fitted effect of over 70% in size
# CCL64 TGFb inh = qHTS for Inhibitors of TGF-b: CCL64 Cells Orthogonal Assay for Cherry Picks. Potency, µM (highest dose often 46.1 µM), for the others: top-dose activity, negative = inhibition, hits mostly inhibitors. 1,600 compounds, 41% hits. shares compounds with TGFb inhibitor. CCL64 CAGA-GFP reporter, TGF-b stimulated, GFP fluorescence, 18 h; further: nearly all actives have a fitted effect of over 65% in size
# COP TGFb inh = qHTS for Inhibitors of TGF-b: Hit Validation in HepG2 Cells using COP promoter; HepG2 COP-GFP TGF-b reporter, GFP fluorescence, 18 h; cells stimulated by added recombinant TGF-beta; shares compounds with TGFb inhibitor; Potency, µM (top dose mostly 46.1 µM), without a hit: at the highest dose activity, negative = inhibition, actives largely listed as inhibitors; 1,600 compounds, 3% hits; further: nearly all actives have a fitted effect of over 70% in size
# Starred values were filed as active, the others as inactive; i = inactive; ? = inconclusive; · = no result given. The call rests on the fitted dose curve; in most records, active means well fitted curve in the direction sought with a large enough effect; inconclusive means small, poorly fitted or top-dose-only effect, or another doubt; inactive means no such curve, though single readings can be large; an effect the other way counts as inactive or inconclusive. Potency means the concentration at half of the fitted maximal effect.
SMILES,ATXN2 expr inh,HepG2 tox-1,TGFb inhibitor,Nrf2 inh,A549 tox,S2 tox,TGFb confirm,HepG2 tox-2,CCL64 TGFb inh,COP TGFb inh
COc1ccc([C@H]2C[C@H](n3cc(COC(=O)c4ccccc4)nn3)[C@@H](O)CN2Cc2cccs2)cc1,-26%,-4%,10%,·,·,?,·,·,·,·
Cc1ccc(NC(=O)C2CCN(S(=O)(=O)c3ccc4c(c3)CCCC(=O)N4)CC2)cc1N(C)C,2%,-22%,-2%,?,-4%,i,·,·,·,·
CCCOc1ccccc1N/C(=N/c1nc(C)cc(C)n1)NC(=O)COc1ccc(OC)cc1,-34%,-7%,10µM*,·,-12%,i,13µM*,-27%,?,24%
Cc1cc(NC(=O)CS(=O)(=O)c2cn(Cc3cccc(C(F)(F)F)c3)c3ccccc23)no1,9%,-1%,?,·,·,i,·,·,·,·
Cc1cccc(-c2csc3ncnc(Sc4nnnn4C)c23)c1,·,·,·,?,-11%,·,·,·,·,·
COc1ccc([C@H]2CC(=O)C=C(/C=C/c3ccccc3)C2)cc1OC,?,-6%,13µM*,?,-9%,?,?,-19%,?,14%
CSc1ccc(C(=O)N2CCc3ccc(NC(=O)c4ccccn4)cc3C2)cc1,16%,-29%,?,14%,-1%,i,·,·,·,·
COc1ccc(C(CNC(=O)c2cccc(S(=O)(=O)N3CCCCC3)c2)N2CCCC2)cc1 (stereo not given),-16%,-9%,-11%,4%,2%,i,·,·,·,·
O=C(COc1ccc(-c2nnc(N3CCCCC3)c3ccccc23)cc1)N1CCCCC1,-26%,-32%,18µM*,?,-19%,i,23µM*,-20%,-35%,2%
OC[C@@H]1CN(Cc2ccc(-c3ccccc3)cc2)C[C@H](n2cnc3c(Nc4ccccc4)ncnc32)O1,?,-23%,10µM*,·,·,i,8.2µM*,?,?,26%
COc1ccc(N2CCN(C(=O)Cc3ccc(Cl)cc3)CC2)cc1,-10%,-26%,-11%,-3%,1%,i,·,·,·,·
CCN(CC)S(=O)(=O)c1cccc(NC(=O)CCSc2ccc(Cl)cc2)c1,?,7%,10µM*,?,-6%,i,21µM*,?,26µM*,26%

# From PubChem
